# From PubChem BioAssay (NCATS)
# Inconclusive results are not listed. Entries that show only a call come without a potency. Activity calls are given as the source filed them. Unless noted, calls come from the whole dose curve; as a rule, active = well fitted curve in the direction sought with a large enough effect; inconclusive = small, poorly fitted or top-dose-only effect, or another doubt; inactive = no such curve, though single readings can be large; an effect the other way counts as inactive or inconclusive.
# Experiments:
# [1] = P-glycoprotein substrates identified in KB-8-5-11 adenocarcinoma cell line, qHTS therapeutic library screen (AID 1346987); note: nearly all actives have a fitted effect of over 65% in size; note: potency is the fitted concentration of half-maximal effect
# Outline: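 Steps: plate 500 KB-8-5-11 cells/well in DMEM + 10% FCS (colchicine removed); pin compounds in dose-response; incubate 72 h, 37 degree C, 5% CO2; add CellTiter-Glo, 5 min; read luminescence.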
# [2] = NS1 protein of Zika virus - qHTS assay to identify small molecule inhibitors in human HEK 293 cells (AID 1347053); note: nearly all actives have a fitted effect of over 55% in size; note: potency is the fitted concentration of half-maximal effect
# Outline: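 Inhibition of NS1 expression was scored in HEK 293 cells given compound 1 h ahead of MR766 virus (MOI = 0.5). Following 24 h at 37 C, two anti-NS1 antibodies generated a TR-FRET signal, scaled between uninfected and infected controls.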
# [3] = qHTS for Inhibitors of the Functional Ribonucleoprotein Complex (vRNP) of Lassa (LASV) Arenavirus: LASV Primary Screen - GLuc reporter signal (AID 1347082; calls by dose curve; tested in HEK293 reporter line; note: nearly all actives have a fitted effect of over 60% in size; note: potency is the fitted concentration of half-maximal effect)
# [4] = qHTS for Inhibitors of the Functional Ribonucleoprotein Complex (vRNP) of Lassa (LASV) Arenavirus: Viability assay - alamar blue signal for LASV Primary Screen (AID 1347083; calls by dose curve; tested in HEK293 reporter line; note: nearly all actives have a fitted effect of over 80% in size; note: potency is the fitted concentration of half-maximal effect)
# [5] = qHTS for Inhibitors of the Functional Ribonucleoprotein Complex (vRNP) of Lymphocytic Choriomeningitis Arenaviruses (LCMV): Viability assay - alamar blue signal for LCMV Primary Screen (AID 1347085; calls by dose curve; tested in HEK293 reporter line; note: nearly all actives have a fitted effect of over 80% in size; note: potency is the fitted concentration of half-maximal effect)
# [6] = biological target: Nucleoprotein (Lymphocytic choriomeningitis virus (strain Armstrong)) (UniProt P09992); assay: qHTS for Inhibitors of the Functional Ribonucleoprotein Complex (vRNP) of Lymphocytic Choriomeningitis Arenaviruses (LCMV): LCMV Primary Screen - GLuc reporter signal (AID 1347086; calls by dose curve; note: nearly all actives have a fitted effect of over 70% in size; note: potency is the fitted concentration of half-maximal effect)
# Chain of Nucleoprotein (Lymphocytic choriomeningitis virus (strain Armstrong)) (P09992 whole entry, looked up): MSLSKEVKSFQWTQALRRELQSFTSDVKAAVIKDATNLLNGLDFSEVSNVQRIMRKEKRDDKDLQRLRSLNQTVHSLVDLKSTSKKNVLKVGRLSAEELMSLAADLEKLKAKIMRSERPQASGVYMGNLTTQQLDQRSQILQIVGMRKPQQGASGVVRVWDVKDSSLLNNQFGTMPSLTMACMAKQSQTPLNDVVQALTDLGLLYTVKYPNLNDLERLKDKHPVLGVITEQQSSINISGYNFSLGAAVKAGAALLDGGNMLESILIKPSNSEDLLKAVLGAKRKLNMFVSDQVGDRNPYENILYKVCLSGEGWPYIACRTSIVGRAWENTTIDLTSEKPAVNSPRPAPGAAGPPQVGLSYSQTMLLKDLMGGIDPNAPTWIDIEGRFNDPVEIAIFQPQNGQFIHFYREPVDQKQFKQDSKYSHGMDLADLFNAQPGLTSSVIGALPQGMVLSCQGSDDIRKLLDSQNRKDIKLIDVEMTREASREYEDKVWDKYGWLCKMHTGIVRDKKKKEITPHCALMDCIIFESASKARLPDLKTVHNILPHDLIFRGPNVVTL
# [7] = Natriuretic polypeptide receptor (hNpr1) antagonism - Pilot counterscreen GloSensor control cell line (AID 1347045; calls by dose curve; note: series mostly up to about 38 µM)
# Outline: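 Luminescence was read before and 20 min after adding 50 uM SNP, which stimulates soluble guanylyl cyclase. The HEK293 cells expressing the GloSensor cGMP sensor had been preloaded with 2% reagent for 2 h and treated with compound.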
# [8] = biological target: Atrial natriuretic peptide receptor 1 (Homo sapiens) (UniProt P16066); assay: Natriuretic polypeptide receptor (hNpr1) antagonism - Pilot screen (AID 1347049; calls by dose curve;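 note: agonist-evoked cGMP luminescence read 20 min after hNppA addition; series mostly up to about 58 µM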)
# Chain of Atrial natriuretic peptide receptor 1 (Homo sapiens) (P16066 whole entry, looked up): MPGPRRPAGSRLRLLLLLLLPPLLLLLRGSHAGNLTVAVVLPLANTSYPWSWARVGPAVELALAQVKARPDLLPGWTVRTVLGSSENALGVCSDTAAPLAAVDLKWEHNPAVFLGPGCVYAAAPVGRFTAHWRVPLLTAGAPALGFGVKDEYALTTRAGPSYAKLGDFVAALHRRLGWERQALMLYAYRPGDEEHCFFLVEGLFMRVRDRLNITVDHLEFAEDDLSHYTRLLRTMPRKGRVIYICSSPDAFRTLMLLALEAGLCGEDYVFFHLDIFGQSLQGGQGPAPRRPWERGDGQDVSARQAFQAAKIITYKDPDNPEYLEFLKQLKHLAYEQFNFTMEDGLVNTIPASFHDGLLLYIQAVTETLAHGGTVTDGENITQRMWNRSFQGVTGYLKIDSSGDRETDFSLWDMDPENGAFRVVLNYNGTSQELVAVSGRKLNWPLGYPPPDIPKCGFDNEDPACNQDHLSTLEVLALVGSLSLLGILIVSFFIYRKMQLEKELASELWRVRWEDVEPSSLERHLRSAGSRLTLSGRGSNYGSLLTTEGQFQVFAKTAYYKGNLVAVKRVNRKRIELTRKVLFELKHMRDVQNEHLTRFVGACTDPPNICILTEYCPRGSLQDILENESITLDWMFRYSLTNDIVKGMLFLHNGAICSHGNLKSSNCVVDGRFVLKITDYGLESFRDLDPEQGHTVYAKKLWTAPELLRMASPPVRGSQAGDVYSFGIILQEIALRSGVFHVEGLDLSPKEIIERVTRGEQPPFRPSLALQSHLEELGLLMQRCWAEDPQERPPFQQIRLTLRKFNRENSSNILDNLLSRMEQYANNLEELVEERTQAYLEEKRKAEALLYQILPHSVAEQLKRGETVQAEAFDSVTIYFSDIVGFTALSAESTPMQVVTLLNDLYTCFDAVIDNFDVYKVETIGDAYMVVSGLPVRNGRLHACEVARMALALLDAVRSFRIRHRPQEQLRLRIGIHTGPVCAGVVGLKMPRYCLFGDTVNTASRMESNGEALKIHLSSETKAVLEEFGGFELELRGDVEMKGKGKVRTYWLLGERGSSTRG
# Outline: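 Readout is cGMP-driven firefly luciferase luminescence in HEK293 cells carrying hNpr1 and a PDE5-domain GloSensor, read before and 20 min after 0.1 nM hNppA stimulation. Cells had 2% substrate reagent for 2 h and test compound for 30 min.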
# [9] = biological target: Atrial natriuretic peptide receptor 2 (Homo sapiens) (UniProt P20594); assay: Natriuretic polypeptide receptor (hNpr2) antagonism - Pilot subtype selectivity assay (AID 1347050; calls by dose curve)
# Chain of Atrial natriuretic peptide receptor 2 (Homo sapiens) (P20594 whole entry, looked up): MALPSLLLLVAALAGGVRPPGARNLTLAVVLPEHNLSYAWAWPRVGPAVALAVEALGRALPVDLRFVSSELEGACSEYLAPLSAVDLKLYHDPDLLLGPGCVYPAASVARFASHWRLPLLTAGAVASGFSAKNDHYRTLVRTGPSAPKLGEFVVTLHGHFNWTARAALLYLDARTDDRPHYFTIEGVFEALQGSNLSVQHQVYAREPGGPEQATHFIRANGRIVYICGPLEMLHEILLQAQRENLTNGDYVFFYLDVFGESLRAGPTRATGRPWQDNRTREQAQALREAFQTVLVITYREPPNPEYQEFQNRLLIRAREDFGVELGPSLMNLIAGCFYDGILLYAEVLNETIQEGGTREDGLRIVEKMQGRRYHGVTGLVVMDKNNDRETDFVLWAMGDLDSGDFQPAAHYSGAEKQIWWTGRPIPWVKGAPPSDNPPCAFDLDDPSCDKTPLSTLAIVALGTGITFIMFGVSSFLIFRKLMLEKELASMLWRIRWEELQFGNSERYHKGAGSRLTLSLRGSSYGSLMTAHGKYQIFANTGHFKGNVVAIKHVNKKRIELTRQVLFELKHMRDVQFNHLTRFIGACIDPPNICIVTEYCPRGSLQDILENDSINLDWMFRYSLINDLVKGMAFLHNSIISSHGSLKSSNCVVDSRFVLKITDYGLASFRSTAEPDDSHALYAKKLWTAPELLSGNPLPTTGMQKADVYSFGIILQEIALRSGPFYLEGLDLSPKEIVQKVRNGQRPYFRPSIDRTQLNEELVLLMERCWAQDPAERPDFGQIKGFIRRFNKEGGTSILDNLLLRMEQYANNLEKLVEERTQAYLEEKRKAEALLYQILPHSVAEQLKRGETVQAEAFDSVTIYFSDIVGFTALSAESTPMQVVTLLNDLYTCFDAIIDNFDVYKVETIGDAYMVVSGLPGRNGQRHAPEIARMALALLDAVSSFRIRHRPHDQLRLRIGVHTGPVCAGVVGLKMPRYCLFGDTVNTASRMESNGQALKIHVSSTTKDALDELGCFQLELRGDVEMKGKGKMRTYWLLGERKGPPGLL
# Outline: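 Pilot selectivity screen against hNpr2: HEK293 cGMP-sensor cells are treated with LOPAC1280 compounds, then with hNppC peptide at 1 nM final. The cGMP-driven luminescence change over 20 min at room temperature is the read-out.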
# [10] = biological target: T1, Tyrosine-protein phosphatase non-receptor type substrate 1 (Homo sapiens) + Leukocyte surface antigen CD47 (Homo sapiens) (UniProt P78324+Q08722); assay: CD47-SIRPalpha protein protein interaction - LANCE assay qHTS validation (AID 1347057; active = well fitted curve in the direction sought with a large enough effect in the signal ratio, with a control signal flat, not every such curve was filed as active; the % refers to the signal ratio; note: series mostly up to about 38 µM)
# T1 sequence (P78324 whole entry, looked up): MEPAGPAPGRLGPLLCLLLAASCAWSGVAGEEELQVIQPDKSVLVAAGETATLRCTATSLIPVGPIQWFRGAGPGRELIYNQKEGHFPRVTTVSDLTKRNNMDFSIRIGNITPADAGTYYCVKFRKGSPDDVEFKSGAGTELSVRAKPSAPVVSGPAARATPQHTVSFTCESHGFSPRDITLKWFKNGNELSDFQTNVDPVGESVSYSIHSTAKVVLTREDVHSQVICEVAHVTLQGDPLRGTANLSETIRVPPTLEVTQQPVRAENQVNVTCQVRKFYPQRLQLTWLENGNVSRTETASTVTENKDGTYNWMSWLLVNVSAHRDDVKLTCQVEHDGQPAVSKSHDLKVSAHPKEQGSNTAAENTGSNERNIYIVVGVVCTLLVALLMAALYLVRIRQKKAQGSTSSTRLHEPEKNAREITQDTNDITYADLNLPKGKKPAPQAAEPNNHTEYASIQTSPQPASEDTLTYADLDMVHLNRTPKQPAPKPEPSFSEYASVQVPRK
# T1 sequence (Q08722 whole entry, looked up): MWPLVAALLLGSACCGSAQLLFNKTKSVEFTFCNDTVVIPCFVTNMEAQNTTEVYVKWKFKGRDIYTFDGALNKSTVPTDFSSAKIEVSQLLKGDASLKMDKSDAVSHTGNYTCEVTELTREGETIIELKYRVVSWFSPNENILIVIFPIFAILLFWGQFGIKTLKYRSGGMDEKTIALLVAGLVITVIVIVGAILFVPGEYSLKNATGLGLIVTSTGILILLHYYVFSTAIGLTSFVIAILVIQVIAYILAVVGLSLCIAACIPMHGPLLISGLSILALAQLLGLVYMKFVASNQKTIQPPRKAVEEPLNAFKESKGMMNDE
# Outline: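 First, His-tagged CD47 and Eu-labelled anti-His antibody met the compound for 30 min; next, site-specifically biotinylated SIRPalpha was added for 30 min; finally streptavidin-APC was added before reading the TR-FRET ratio.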
# [11] = biological target: T1, Tyrosine-protein phosphatase non-receptor type substrate 1 (Homo sapiens) + Leukocyte surface antigen CD47 (Homo sapiens); assay: CD47-SIRPalpha protein protein interaction - HTRF assay qHTS validation (AID 1347058; active = well fitted curve in the direction sought with a large enough effect in the signal ratio, not every such curve was filed as active; the % refers to the signal ratio;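 note: recombinant soluble extracellular CD47 with His tag and biotinylated SIRPalpha domains; series mostly up to about 38 µM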)
# Outline: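 TR-FRET read (Ch1/Ch2 ratio) of soluble extracellular CD47 and Avi-biotinylated SIRPalpha domains in PBS pH 7.4 with 0.05% IGEPAL; 7-point compound titration. Sequential 30 min room-temperature steps; non-biotinylated SIRPalpha as control inhibitor.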
# [12] = biological target: T1, Tyrosine-protein phosphatase non-receptor type substrate 1 (Homo sapiens) + Leukocyte surface antigen CD47 (Homo sapiens); assay: CD47-SIRPalpha protein protein interaction - Alpha assay qHTS validation (AID 1347059);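 note: bead proximity luminescence from CD47 binding SIRPalpha after compound preincubation with SIRPalpha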
# Outline: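 Binding is measured by AlphaScreen proximity: Ni-NTA acceptor beads capture His-CD47, streptavidin donor beads capture biotin-SIRPalpha. Each of three additions (SIRPalpha with compound, CD47, beads) incubates 30 min at room temperature protected from light.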
# [13] = biological target: Parathyroid hormone/parathyroid hormone-related peptide receptor (Homo sapiens) (UniProt Q03431); assay: qHTS for PTHR1 Agonists: Optimization Screen against the NCGC LOPAC library (AID 1347079);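 note: GloSensor cAMP luminescence in HEK-293 GP2 cells expressing human PTHR1 with IBMX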
# Chain of Parathyroid hormone/parathyroid hormone-related peptide receptor (Homo sapiens) (Q03431 whole entry, looked up): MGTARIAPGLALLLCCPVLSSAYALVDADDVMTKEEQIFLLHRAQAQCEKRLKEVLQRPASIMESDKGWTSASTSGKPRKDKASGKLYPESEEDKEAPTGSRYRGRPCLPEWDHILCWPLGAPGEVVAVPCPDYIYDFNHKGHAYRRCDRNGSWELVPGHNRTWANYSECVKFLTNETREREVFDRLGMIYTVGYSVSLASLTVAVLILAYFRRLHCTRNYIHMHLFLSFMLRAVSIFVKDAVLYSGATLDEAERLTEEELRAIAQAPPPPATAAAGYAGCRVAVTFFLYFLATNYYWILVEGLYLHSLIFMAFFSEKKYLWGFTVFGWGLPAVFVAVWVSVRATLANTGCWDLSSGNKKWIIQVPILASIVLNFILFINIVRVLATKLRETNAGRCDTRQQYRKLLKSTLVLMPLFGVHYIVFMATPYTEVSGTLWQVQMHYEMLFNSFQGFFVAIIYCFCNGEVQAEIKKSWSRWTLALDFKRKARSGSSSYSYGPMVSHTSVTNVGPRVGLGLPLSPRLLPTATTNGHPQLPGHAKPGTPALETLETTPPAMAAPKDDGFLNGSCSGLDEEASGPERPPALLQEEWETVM
# Outline: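 Agonist readout: GloSensor cAMP luminescence, read after 15 min at room temperature. HEK-293-derived GP2 line carries PTHR1; compounds tested as a titration for 1 hr at 37C in presence of IBMX. M-PTH (1-15) served as control.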
smiles,measurement,setting,value
C1=C2CCCN[C@H]2[C@@H]2C[C@H]1[C@@H]1CCCCN1C2,Potency,[1],inactive
same,Potency,[2],inactive
same,Potency,[3],inactive
same,Potency,[4],inactive
same,Potency,[5],inactive
same,Potency,[6],inactive
COCCOCCO,Potency,[1],inactive
same,Potency,[2],inactive
same,Potency,[3],inactive
same,Potency,[4],inactive
same,Potency,[5],inactive
same,Potency,[6],inactive
O=c1[nH]c2ccc(Cl)cc2c(N[C@@H]2CN3CCC2CC3)c1-c1nc2ccccc2[nH]1,Potency,[1],1660 nM (active)
same,Potency,[2],52.6 nM (active)
same,Potency,[3],1220 nM (active)
same,Potency,[4],122 nM (active)
same,Potency,[5],217 nM (active)
same,Potency,[6],863 nM (active)
O=[N+]([O-])/N=C1\NCCN1Cc1ccc(Cl)nc1,Potency,[1],inactive
same,Potency,[2],inactive
same,Potency,[3],inactive
same,Potency,[4],inactive
same,Potency,[5],inactive
same,Potency,[6],inactive
O=C(O)CCCOc1ccc(Cl)cc1Cl,Potency,[1],inactive
same,Potency,[2],inactive
same,Potency,[3],inactive
same,Potency,[4],inactive
same,Potency,[5],inactive
same,Potency,[6],inactive
O=C(O)c1cc(Oc2ccc(C(F)(F)F)cc2Cl)ccc1[N+](=O)[O-],Potency,[1],inactive
same,Potency,[2],inactive
same,Potency,[3],inactive
same,Potency,[4],inactive
same,Potency,[5],inactive
same,Potency,[6],inactive
CCCC[N+]1(C)[C@H]2CC(OC(=O)[C@H](CO)c3ccccc3)C[C@H]1[C@H]1O[C@H]12 (stereo not given in full),Potency,[1],inactive
same,Potency,[2],inactive
same,Potency,[3],inactive
same,Potency,[4],inactive
same,Potency,[5],inactive
same,Potency,[6],inactive
Cc1ccc(Cl)c(O)c1,Potency,[1],inactive
same,Potency,[2],inactive
same,Potency,[3],inactive
same,Potency,[4],inactive
same,Potency,[5],inactive
same,Potency,[6],inactive
CCC1(CCC(C)C)C(=O)NC(=O)NC1=O,Potency,[1],inactive
same,Potency,[2],inactive
same,Potency,[3],inactive
same,Potency,[4],inactive
same,Potency,[5],inactive
same,Potency,[6],inactive
O=S(=O)(O)C(F)(F)C(F)(F)C(F)(F)C(F)(F)C(F)(F)C(F)(F)C(F)(F)C(F)(F)F,Potency,[1],inactive
same,Potency,[2],inactive
same,Potency,[3],inactive
same,Potency,[4],inactive
same,Potency,[5],inactive
same,Potency,[6],inactive
O=C1C(I)=CC(=C(c2cc(I)c(O)c(I)c2)c2ccccc2C(=O)O)C=C1I,Potency,[1],inactive
same,Potency,[2],inactive
same,Potency,[3],inactive
same,Potency,[4],inactive
same,Potency,[5],inactive
same,Potency,[6],inactive
CCCCCCCCc1ccc(O)cc1,Potency,[1],inactive
same,Potency,[2],inactive
same,Potency,[3],inactive
same,Potency,[4],inactive
same,Potency,[5],inactive
same,Potency,[6],inactive
CN[C@@H]1Cc2cccc3[nH]c(=O)n(c23)C1,Potency,[1],inactive
same,Potency,[2],inactive
same,Potency,[3],inactive
same,Potency,[4],inactive
same,Potency,[5],inactive
same,Potency,[6],inactive
CCOC(=O)c1cncn1[C@H](C)c1ccccc1,Potency,[1],inactive
same,Potency,[2],inactive
same,Potency,[3],inactive
same,Potency,[4],inactive
same,Potency,[5],inactive
same,Potency,[6],inactive
O=C(O)COc1nc(Cl)c(Cl)cc1Cl,Potency,[1],inactive
same,Potency,[2],inactive
same,Potency,[3],inactive
same,Potency,[4],inactive
same,Potency,[5],inactive
same,Potency,[6],inactive
C[C@]12COC(=O)C[C@@H]1CC[C@@H]1[C@H]2CC[C@@]2(C)[C@H]1CC[C@]2(C)O,Potency,[1],inactive
same,Potency,[2],inactive
same,Potency,[3],inactive
same,Potency,[4],inactive
same,Potency,[5],inactive
same,Potency,[6],inactive
C[C@@H]1O[C@@H](O[C@@H]2C=C3CC[C@@H]4[C@@H](CC[C@]5(C)[C@H](c6ccc(=O)oc6)CC[C@@]45O)[C@@]3(C)CC2)[C@H](O)[C@H](O)[C@H]1O,Potency,[1],20.9 nM (active)
same,Potency,[2],11.8 nM (active)
same,Potency,[3],68.5 nM (active)
same,Potency,[4],68.5 nM (active)
same,Potency,[5],54.4 nM (active)
same,Potency,[6],76.9 nM (active)
C[C@H]1CCCC=CC2C[C@H](O)C[C@@H]2[C@H](O)C=CC(=O)O1 (stereo not given in full),Potency,[1],1 nM (active)
same,Potency,[2],inactive
same,Potency,[3],27.3 nM (active)
same,Potency,[4],24.3 nM (active)
same,Potency,[5],19.3 nM (active)
same,Potency,[6],10.9 nM (active)
COC(=O)c1cncn1C(C)c1ccccc1 (stereo not given),Potency,[1],inactive
same,Potency,[2],inactive
same,Potency,[3],inactive
same,Potency,[4],inactive
same,Potency,[5],inactive
same,Potency,[6],inactive
CN[C@@H](C)[C@H](O)c1ccccc1,Potency,[1],inactive
same,Potency,[2],inactive
same,Potency,[3],inactive
same,Potency,[4],inactive
same,Potency,[5],inactive
same,Potency,[6],inactive
C[C@]12CCC(=O)C(O)=C1CC[C@@H]1[C@H]3CCC(=O)[C@@]3(C)CC[C@@H]12,Potency,[1],inactive
same,Potency,[2],inactive
same,Potency,[3],inactive
same,Potency,[4],inactive
same,Potency,[5],inactive
same,Potency,[6],inactive
CC(=Cc1csc(C)n1)[C@@H]1C[C@H]2O[C@@H]2CCC[C@H](C)[C@@H](O)[C@@H](C)C(=O)C(C)(C)[C@@H](O)CC(=O)O1,Potency,[1],1 nM (active)
same,Potency,[2],inactive
same,Potency,[3],inactive
same,Potency,[4],inactive
same,Potency,[5],inactive
same,Potency,[6],inactive
CSCC[C@@H](NC(=O)[C@@H](Cc1ccccc1)NC(=O)CNC(=O)CNC(=O)[C@@H](N)Cc1ccc(O)cc1)C(=O)O,Potency,[1],inactive
same,Potency,[2],inactive
same,Potency,[3],inactive
same,Potency,[4],inactive
same,Potency,[5],inactive
same,Potency,[6],inactive
O=C(O)COc1ccccc1,Potency,[1],inactive
same,Potency,[2],inactive
same,Potency,[3],inactive
same,Potency,[4],inactive
same,Potency,[5],inactive
same,Potency,[6],inactive
C=CC(=O)NCNC(=O)C=C,Potency,[1],inactive
same,Potency,[2],inactive
same,Potency,[3],inactive
same,Potency,[4],inactive
same,Potency,[5],inactive
same,Potency,[6],inactive
O=C(O)CNC(=O)c1c(O)c2ccccc2n(Cc2ccccc2)c1=O,Potency,[1],inactive
same,Potency,[2],inactive
same,Potency,[3],inactive
same,Potency,[4],inactive
same,Potency,[5],inactive
same,Potency,[6],inactive
CC(=O)OCC1=C(C(=O)O)N2C(=O)[C@@H](N)[C@@H]2SC1,Potency,[1],inactive
same,Potency,[2],inactive
same,Potency,[3],inactive
same,Potency,[4],inactive
same,Potency,[5],inactive
same,Potency,[6],inactive
CCO/N=C(\CC)C1=C(O)CC(c2c(C)cc(C)cc2C)CC1=O (stereo not given),Potency,[1],inactive
same,Potency,[2],inactive
same,Potency,[3],inactive
same,Potency,[4],inactive
same,Potency,[5],inactive
same,Potency,[6],inactive
CC[C@H]1C=CC=CC[C@@H](C)[C@H](O)[C@@](C)(O)C(=O)[C@@H](C)[C@H](O)[C@@H](C)C(=O)[C@@H](C)[C@H](O)[C@@H](C)C=CC(=O)O[C@@H]2[C@@H](C)[C@H](CC1)O[C@]1(CC[C@H](C)[C@H](C[C@@H](C)O)O1)[C@H]2C,Potency,[1],1050 nM (active)
same,Potency,[2],18700 nM (active)
same,Potency,[3],137 nM (active)
same,Potency,[4],86.3 nM (active)
same,Potency,[5],96.8 nM (active)
same,Potency,[6],76.9 nM (active)
NC1=NC(=O)N2CC12 (stereo not given),Potency,[1],inactive
same,Potency,[2],inactive
same,Potency,[3],inactive
same,Potency,[4],inactive
same,Potency,[5],inactive
same,Potency,[6],inactive
C[C@]12CC[C@H](O)CC1=CC[C@H]1[C@H]3CCC(=O)[C@@]3(C)CC[C@@H]12,Potency,[1],inactive
same,Potency,[2],inactive
same,Potency,[3],inactive
same,Potency,[4],inactive
same,Potency,[5],inactive
same,Potency,[6],inactive
O=C(O)CC[N+](=O)[O-],Potency,[7],inactive
same,Potency,[8],inactive
same,Potency,[9],inactive
same,outcome,[10],inactive
same,outcome,[11],inactive
same,Potency,[12],inactive
same,outcome,[13],inactive
C/C=C(/C)C(=O)O[C@H]1C(C)=C2[C@H]([C@@H]1OC(=O)CCCCCCC)[C@@](C)(OC(C)=O)C[C@H](OC(=O)CCC)[C@@]1(O)[C@H]2OC(=O)[C@@]1(C)O,outcome,[11],inactive
same,Potency,[12],inactive
Cn1cnc(CCN)c1,Potency,[7],inactive
same,Potency,[8],inactive
same,Potency,[9],inactive
same,Potency,[2],inactive
same,outcome,[11],inactive
same,Potency,[12],inactive
same,Potency,[3],inactive
same,Potency,[4],inactive
same,Potency,[5],inactive
same,Potency,[6],inactive
